Structures are written as SMILES. Where “and” joins values, the source holds several entries; their conditions need not be identical. Identical values can stand only once. Compounds without any hit were thinned out: in the full panel of roughly 83,000, 20% have a hit.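 Step 1: grow cells in 96-well plates. Step 2: add test compound at a single concentration. Step 3: incubate 48 h. Step 4: record percent growth.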 Values without a mark were called inactive. Calls of active or inactive are those of the source. Rule for the calls: active = growth percent below 10; inactive = the rest.

The assay has as its system MDA-MB-468 breast. Put plainly: NCI-60 one-dose screen, 48 h (100 = growth as untreated, 0 = no growth, -100 = all killed). Particulars: 10 µM unless noted.
As to `ClC1C2CC(c3ccccc32)C1Cl` (centres undefined), the growth is 104%. As to `Cc1csc(-c2nnc(Nc3ccc(Oc4ncccc4-c4ccnc(N)n4)cc3)c3ccccc23)c1`, the growth was 41.6%. Under `Nc1ccc(NC(=O)c2cccc(N)c2)cc1` stands 94.2%. The same measure for `CCn1cc(C2NC(=O)c3cc(F)ccc3N2)c2cccc(Cl)c21` (centres undefined): 7.04% (active); for `Nc1cc2c(cc1Cl)-c1ccc([N+](=O)[O-])cc1/C2=N\O`: 77.7%; for `CCOC(=O)c1c(C)[nH]c(C(=O)CCC(=O)OC)c1C`: 114%.

In the case of `CNc1ccc(CSc2ccc(C)cc2)cc1`, the growth is 15.6%. As for `O=C(CSc1nc2ccc([N+](=O)[O-])cc2[nH]1)Nc1cccc(Cl)c1`, the growth was -10.4% (active). Under `O=S1(=O)NCCN1CCNc1nccc(-c2c(-c3cccc(O)c3)nc3sccn23)n1` stands 96.8%; under `CCCCCCc1nc2c(c(C)nn2-c2ccccc2)c2c1CCCCC2`, 127%; under `Fc1ccc(-c2nnc(N3CCOCC3)c3ccccc23)cc1`, 98.8%.

With `CCN1CCC2(CC1)OC(c1ccccc1)C(c1ccccc1)O2` (centres undefined), the growth is 102%. On to `NC(=O)c1c(NC(=O)c2cccc(OC(F)(F)F)c2)sc2c1CCC(=O)C2`, for which the growth is 42%. Turning to `Cn1cc(-c2ccc3cc(-c4ccc(CC(=O)Nc5cc(C(C)(C)C)nn5C)cc4)cnc3c2)cn1`, the growth was -6.24% (active). The same measure for `CCC(C)C1NC(=O)c2nc(oc2-c2ccccc2)-c2csc(n2)-c2csc(n2)-c2nc(oc2C)-c2coc(n2)CNC(=O)C(C(C)CC)NC1=O` (centres undefined): -76.9% (active); for `CNCCOc1nc2c3cnccc3cc(-c3cc(OC)c(OC)c(OC)c3)c2c2ccncc12`: -43.2% (active). Under `CNC(=O)c1cccc(-c2ccc3c(N4CCOC[C@@H]4C)nc(N4CCOC[C@@H]4C)nc3n2)c1` stands -30.7% (active) and -22.8% (active). On to `O=C(/C=C(/C=C/c1cccc2[nH]ccc12)OB(F)F)/C=C/c1cccc2[nH]ccc12`, for which the growth is -57% (active). Under `COc1ccc2c(/C=C3/C(=O)NC(=S)NC3C)cc(=O)oc2c1` (centres undefined) stands 90.4%. The same measure for `C#CCOCC1CN(C)C(=O)O1` (centres undefined): 118%. The same measure for `COc1cccc(C2C(C#N)=C(N)Oc3cc(N)ccc32)c1` (centres undefined): -22.2% (active); for `COc1ccc(C2CC(c3ccc4ccccc4c3)=NN2/C=C2\SC(=S)N(NC(=O)Cc3ccccc3Nc3c(Cl)cccc3Cl)C2=O)cc1` (centres undefined): 7.11% (active); for `Cc1nonc1-c1ccc2c(c1)OCO2`: 111% and 93.8%. In the case of `O=C(Cn1c(-c2ccc([N+](=O)[O-])cc2)nc2ccccc21)NNC(=O)c1cccnc1`, the growth is -12.6% (active). The same measure for `C/C=C/C1OCC(CC)C(CCC)O1` (centres undefined): 122%; for `COc1ccc(-c2nc3ccc(-c4nnc(SCC(=O)Nc5ccc(C(=O)/C=C/c6ccc(Cl)cc6)cc5)o4)cc3[nH]2)cc1`: 98.1%; for `CC1(C)[C@@H](O)CC[C@]2(C)[C@H]3CC[C@@H]4[C@H]5[C@H](c6cn(-c7ccccc7)nn6)CC[C@]5(CO)CC[C@@]4(C)[C@]3(C)CC[C@@H]12`: 65.4%. The same measure for `Cc1ccc(-c2nc3c(N=Nc4ccc(S(N)(=O)=O)cc4)c(N)nn3c(N)c2C#N)cc1`: 5.87% (active); for `COc1cc(-c2cc(C(=O)N3CCN(C(=O)c4ccccc4NCc4cccs4)CC3)nc3cc(-c4ccccc4)nn23)cc(OC)c1OC`: 64.6%; for `CN1CCN(c2c(F)cc(NC3=C(Cl)C(=O)c4ncccc4C3=O)cc2F)CC1`: -46.6% (active).

In the case of `Cc1ccc(Nc2nccc(N(C)c3ccc4c(C)n(C)nc4c3)n2)cc1S(N)(=O)=O`, the growth is 34.1%.

Consider `COc1ccc(-c2[nH]nc(N)c2-c2cc(OC)c3c(c2)OCO3)cc1`, for which the growth is 33.5%.

For `NS(=O)(=O)c1ccc(Nc2nc3n[nH]c(Nc4ccccc4)c3c(=O)[nH]2)cc1`, the growth is 108%. The same measure for `O=C1COCCN1c1ccc(NCc2cn(Cc3cccc4ccccc34)c3ccccc23)cc1`: -24.8% (active); for `Cc1ccc(-c2nc([P+](c3ccccc3)(c3ccccc3)c3ccccc3)c(S(=O)(=O)c3ccc(C)cc3)o2)cc1`: -21.5% (active). The same measure for `Cc1ccc(-c2nc(/C=N/Nc3cc(C)nc4ccc(Br)cc34)c(C)o2)cc1`: -89% (active). With `NC(=O)c1cccc(-c2ccc(S(=O)(=O)Nc3ccc4c(c3)N(C(=O)C3CC3)CCC4)cc2)c1`, the growth was -4.85% (active). On to `Cc1ccc(-n2cc(-c3ccccc3)c3c2N=NN2CCN=C32)cc1`, for which the growth is 103%. For the molecule `Nc1nc(N)c(N)c(Nc2ccc(CCO)cc2)n1`, the growth was 92.8%.

Values taken from PubChem BioAssay (NCI).
